PubChem BioAssay (NCATS)
Several values for one entry are separate records, joined by “and”; a condition that tells them apart may be missing. Equal values may be shown once. Results filed as inconclusive are left out. A call without a number means that no potency is given here. Activity calls are given as the source filed them. Calls follow the shape of the dose curve; as a rule, active = well fitted curve in the direction sought with a large enough effect; inconclusive = small, poorly fitted or top-dose-only effect, or another doubt; inactive = no such curve, though single readings can be large; an effect the other way counts as inactive or inconclusive.

Experiments:
[1] = target: N-terminal Xaa-Pro-Lys N-methyltransferase 1 (Homo sapiens) (UniProt Q9BV86); assay: qHTS Assay for Inhibitors of N-terminal methyltransferase 1 (NTMT1): LOPAC validation of the NTMT1 SAHH-coupled ThioGlo3 Assay (AID 1347143);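 also: SAH from peptide methylation measured as thiol fluorescence via SAHH coupling and ThioGlo3; nearly all actives have a fitted effect of over 70% in size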; also: potency is read from the fitted curve at half-maximal effect
Chain of N-terminal Xaa-Pro-Lys N-methyltransferase 1 (Homo sapiens) (Q9BV86 whole entry, looked up): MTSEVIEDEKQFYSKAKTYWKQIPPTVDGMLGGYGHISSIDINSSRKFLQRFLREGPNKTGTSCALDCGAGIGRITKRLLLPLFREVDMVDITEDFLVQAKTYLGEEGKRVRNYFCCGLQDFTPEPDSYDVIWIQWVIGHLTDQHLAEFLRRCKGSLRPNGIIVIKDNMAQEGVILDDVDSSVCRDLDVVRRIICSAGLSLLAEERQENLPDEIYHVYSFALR
How it was run: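 In this qHTS pilot against the LOPAC set, 125nM NTMT1 met compounds tested at multiple concentrations, and fluorescence was normalized to background.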

[2] = tested on: Zika virus NS2B-NS3 protease (unlinked); assay: Optimization of GU AMC qHTS for Zika virus inhibitors: Unlinked NS2B-NS3 protease assay (AID 1347151); also: nearly all actives have a fitted effect of over 80% in size; also: potency is read from the fitted curve at half-maximal effect
How it was run: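 In this qHTS, compounds acted on 25 nM unlinked Zika NS2B–NS3 in pH 8.0 Tris/Tween buffer. Cleavage of an AMC peptide ran 15 min at room temperature, to about 20% conversion.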

[3] = tested on: Zika virus NS2B-NS3 protease; assay: Primary screen GU AMC qHTS for Zika virus inhibitors (AID 1347154); also: nearly all actives have a fitted effect of over 70% in size; also: potency is read from the fitted curve at half-maximal effect
How it was run: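 Unlinked Zika NS2B hydrophilic domain/NS3 protease domain noncovalent complex (25 nM final) in 10 mM Tris-HCl pH 8.0, 0.01% Tween 20, with AMC peptide substrate. Fluorescence (ex 340, em 450 nm) change over 15 min, room temperature; percent inhibition fitted to 4-parameter Hill equation.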

Furin (Homo sapiens) = Furin (Homo sapiens) (UniProt P09958); assay: Furin counterscreen qHTS for Zika virus inhibitors (AID 1347149); also: potency is read from the fitted curve at half-maximal effect; nearly all actives have a fitted effect of over 70% in size
Chain of Furin (Homo sapiens) (P09958 whole entry, looked up): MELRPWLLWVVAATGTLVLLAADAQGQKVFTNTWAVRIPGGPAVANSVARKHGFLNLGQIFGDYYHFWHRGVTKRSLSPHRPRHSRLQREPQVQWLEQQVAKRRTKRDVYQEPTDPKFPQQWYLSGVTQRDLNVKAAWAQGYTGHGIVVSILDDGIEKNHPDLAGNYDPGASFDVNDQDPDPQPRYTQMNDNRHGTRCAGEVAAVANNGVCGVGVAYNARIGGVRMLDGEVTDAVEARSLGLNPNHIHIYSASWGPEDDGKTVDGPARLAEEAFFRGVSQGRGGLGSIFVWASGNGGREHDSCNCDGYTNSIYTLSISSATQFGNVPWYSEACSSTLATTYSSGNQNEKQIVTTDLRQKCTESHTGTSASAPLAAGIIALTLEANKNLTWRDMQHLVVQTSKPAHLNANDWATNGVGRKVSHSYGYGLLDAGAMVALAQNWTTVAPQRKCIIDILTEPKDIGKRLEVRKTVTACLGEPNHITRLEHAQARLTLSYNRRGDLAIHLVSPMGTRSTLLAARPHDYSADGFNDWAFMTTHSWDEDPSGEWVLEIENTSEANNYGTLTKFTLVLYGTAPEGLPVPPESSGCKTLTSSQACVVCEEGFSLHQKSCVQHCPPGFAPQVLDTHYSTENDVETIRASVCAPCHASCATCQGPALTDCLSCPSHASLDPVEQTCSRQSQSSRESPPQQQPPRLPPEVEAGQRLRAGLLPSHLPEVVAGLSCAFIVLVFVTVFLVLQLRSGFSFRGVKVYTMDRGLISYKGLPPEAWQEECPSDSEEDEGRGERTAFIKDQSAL
How it was run: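 Counterscreen measures cleavage of 2 microM BOC-RVRR-AMC, below its ~15 microM Km, by 5 nM full-length human furin at pH 7.0 after a 15-min compound preincubation. Inhibition derives from the 15-min fluorescence increase at 37C.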

[4] = tested on: Zika virus NS2B-NS3 protease (linked construct); assay: Confirmatory screen NINDS AMC qHTS for Zika virus inhibitors (AID 1347152); also: potency is read from the fitted curve at half-maximal effect; nearly all actives have a fitted effect of over 70% in size
How it was run: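 Concentration-response confirmation used the NINDS linked protease (NS2B hydrophilic domain joined to NS3 protease domain), 1 nM, with a 15-min compound preincubation. Substrate, Nle-KRR-AMC at 10 microM, was read by UV fluorescence before and after 15 min.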

[5] = Confirmatory screen NINDS Rhodamine qHTS for Zika virus inhibitors (AID 1347161); also: nearly all actives have a fitted effect of over 60% in size; also: potency is read from the fitted curve at half-maximal effect
How it was run: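 In 10 mM Tris-HCl pH 8.0 containing 0.01% Tween 20, linked NS2B-NS3 protease (25 nM final) is exposed to test compounds for 15 min. Cleavage of 1.5 microM Rhodamine110 substrate is tracked by fluorescence over 15 min.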

[6] = qHTS of pediatric cancer cell lines to identify multiple opportunities for drug repurposing: Confirmatory screen for RD cells (AID 1347124);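 also: cells exposed to compound for 48 h before viability readout; nearly all actives have a fitted effect of over 65% in size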
How it was run: (§1)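 Cells (500-1,000/well) in growth media were settled 5 h at 37 degrees C, then given compounds for 48 h. Viability was read as CellTiter-Glo luminescence. Primary runs used MIPE at 11 points (0.78 nM-46 µM) and NPC at 8 points (0.59 nM-46 µM); follow-ups used 11 points.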

[7] = qHTS of pediatric cancer cell lines to identify multiple opportunities for drug repurposing: Confirmatory screen for Rh18 cells (AID 1347125); also: nearly all actives have a fitted effect of over 55% in size; also: potency is read from the fitted curve at half-maximal effect
How it was run: as §1

[8] = qHTS of pediatric cancer cell lines to identify multiple opportunities for drug repurposing: Confirmatory screen for SK-N-SH cells (AID 1347129);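 also: cells exposed to compound for 48 h before viability read; nearly all actives have a fitted effect of over 60% in size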
How it was run: as §1

[9] = qHTS of pediatric cancer cell lines to identify multiple opportunities for drug repurposing: Confirmatory screen for Saos-2 cells (AID 1347127); also: nearly all actives have a fitted effect of over 60% in size
How it was run: as §1

[10] = qHTS of pediatric cancer cell lines to identify multiple opportunities for drug repurposing: Confirmatory screen for Rh41 cells (AID 1347123);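 also: potency is read from the fitted curve at half-maximal effect; 48 h compound exposure; nearly all actives have a fitted effect of over 60% in size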
How it was run: as §1

[11] = tested on: Zika virus NS2B-NS3 protease (linked construct); assay: Primary screen NINDS Rhodamine qHTS for Zika virus inhibitors (AID 1347160); also: nearly all actives have a fitted effect of over 55% in size
How it was run: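 Single-chain NS2B-NS3 protease, 25 nM, pH 8.0; compounds preincubated 15 min. Activity: Rhodamine110 release from 1.5 microM substrate over 15 min, room temperature, data fitted to 4-parameter Hill.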

[12] = tested on: Zika virus NS2B-NS3 protease (unlinked complex); assay: Confirmatory screen GU AMC qHTS for Zika virus inhibitors (AID 1347153); also: nearly all actives have a fitted effect of over 70% in size; also: potency is read from the fitted curve at half-maximal effect
How it was run: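 Unlinked enzyme 25 nM, Tris pH 8.0/0.01% Tween 20; cpd 15 min RT, dark; + AMC substrate 10 µM (Km 18.3 µM); 340/450 nm read at t0 and 15 min; % inhibition → 4-param fit.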

[13] = tested on: Zika virus NS2B-NS3 protease (linked); assay: 384 well plate NINDS AMC confirmatory qHTS for Zika virus inhibitors (AID 1347163);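 also: fluorescence of AMC released from Ac-VKTGKR-AMC peptide cleaved by the protease; top concentration of the series differs between compounds; nearly all actives have a fitted effect of over 50% in size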
How it was run: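 Enzyme (5, 30 or 60 nM final) first met test compounds for ~15 min. The AMC-tagged peptide Ac-VKTGKR-AMC followed at 30 microM. Fluorescence was then recorded at 25 min and scaled against no-enzyme and no-inhibitor wells.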

[14] = tested on: Zika virus NS2B-NS3 protease (linked construct); assay: 384 well plate NINDS Rhodamine confirmatory qHTS for Zika virus inhibitors (AID 1347164); also: top concentration of the series differs between compounds; nearly all actives have a fitted effect of over 65% in size
How it was run: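 Cleavage of Ac-LKRR-Rhodamine 110 (10 microM final) by linked protease (final 5, 30 or 60 nM) was followed as fluorescence at 485/538 nm after 25 min, room temperature, dark. Compounds preincubated ~15 min.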

CC(C)(C)NCC(O)c1ccc(O)c(CO)c1 (stereo not given)
Potency [1]: inactive
Potency [2]: inactive
Potency [3]: inactive

CCn1cc(C(=O)O)c(=O)c2cc(F)c(N3CCNC(C)C3)c(F)c21 (stereo not given)
Potency [1]: 56.2 µM (active)
Potency (Furin (Homo sapiens)): 24.1 µM (active)
Potency [2]: 26.7 µM (active)
Potency [4]: 24.1 µM (active) and 27.1 µM (active)
Potency [3]: 29.9 µM (active)
Potency [5]: inactive

Oc1ccc(C2CNCCc3c2cc(O)c(O)c3Cl)cc1 (stereo not given)
Potency [1]: 44.7 µM (active)
Potency [2]: 16.8 µM (active)
Potency [3]: 12.6 µM (active)

CC(C[N+](C)(C)C)OC(N)=O (stereo not given)
Potency [1]: inactive
Potency [2]: inactive
Potency [3]: inactive

OC[C@H](Cc1ccccc1)Nc1nc(Oc2ccc3c(c2)CCC3)nc2c1ncn2Cc1ccc(-c2ccccc2)cc1
Potency [6]: inactive
Potency [7]: inactive
Potency [8]: inactive
Potency [3]: inactive

Nc1ccc(S(=O)(=O)Nc2ccnn2-c2ccccc2)cc1
Potency [1]: inactive
Potency [2]: inactive
Potency [3]: inactive

OC(CCN1CCCCC1)(c1ccccc1)C1CC2C=CC1C2 (stereo not given)
Potency [1]: inactive
Potency [2]: inactive
Potency [3]: inactive

N[C@@H]1CONC1=O
Potency [1]: inactive
Potency [2]: inactive
Potency [3]: inactive

OC(CN1CCC(Cc2ccc(F)cc2)CC1)c1ccc(Cl)cc1 (stereo not given)
Potency [6]: inactive
Potency [7]: inactive
Potency [9]: inactive
Potency [1]: inactive
Potency [2]: inactive
Potency [3]: inactive

CC(C)C[C@H](NC(=O)[C@@H](O)[C@H](N)Cc1ccccc1)C(=O)O
Potency [1]: inactive
Potency [2]: inactive
Potency [3]: inactive

CCCC(CCC)C(=O)O
Potency [1]: inactive
Potency [2]: inactive
Potency [3]: inactive

NC(=O)c1cnccn1
Potency [1]: inactive
Potency [2]: inactive
Potency [3]: inactive

CCC(C)N(C)C(=O)c1cc2ccccc2c(-c2ccccc2Cl)n1 (stereo not given)
Potency [1]: inactive
Potency [2]: inactive
Potency [3]: inactive

O=c1[nH]cnc2[nH]ncc12
Potency [1]: inactive
Potency [2]: inactive
Potency [3]: inactive

C[C@]12CCC(=O)C=C1CC[C@@H]1[C@@H]2[C@@H](O)C[C@@]2(C)[C@H]1CC[C@]2(O)C(=O)CO
Potency [1]: inactive
Potency [2]: inactive
Potency [3]: inactive

C1COC(NC(C2CC2)C2CC2)=N1
Potency [1]: inactive
Potency [2]: inactive
Potency [3]: inactive

COc1cc2nccc(Oc3ccc(NC(=O)NC4CC4)c(Cl)c3)c2cc1C(N)=O
Potency [10]: 5.85 µM (active)
Potency [7]: 14.7 µM (active)
Potency [8]: inactive
Potency [3]: inactive
Potency [11]: inactive

CNC[C@H](O)c1cccc(O)c1
Potency [1]: inactive
Potency [2]: inactive
Potency [3]: inactive

CCCn1c(=O)c2[nH]c(C34CC5CC3C[C@@H](C5)C4)nc2n(CCC)c1=O
Potency [3]: inactive

Cc1cccc(-c2nn(C(=S)Nc3ccccc3)cc2-c2ccnc3ccccc23)n1
Potency [3]: inactive

CCCc1nc2c(C)cc(-c3nc4ccccc4n3C)cc2n1Cc1ccc(-c2ccccc2C(=O)O)cc1
Potency (Furin (Homo sapiens)): 24.1 µM (active)
Potency [4]: 21.5 µM (active)
Potency [12]: inactive
Potency [3]: inactive
Potency [5]: 13.9 µM (active)

NS(=O)(=O)c1cc2c(cc1Cl)NC=NS2(=O)=O
Potency [1]: inactive
Potency [2]: inactive
Potency [3]: inactive

CC(C)c1onc(-c2c(Cl)cccc2Cl)c1COc1ccc(/C=C/c2cccc(C(=O)O)c2)c(Cl)c1
Potency (Furin (Homo sapiens)): 8.55 µM (active)
Potency [4]: 24.1 µM (active)
Potency [12]: 24.1 µM (active)
Potency [3]: 6.7 µM (active)
Potency [5]: 2.47 µM (active)
Potency [13]: inactive
Potency [14]: inactive
